Consider 19 molecules from PubChem BioAssay (NCATS).

Several values for one entry are separate records, joined by “and”; a condition that tells them apart may be missing. Equal values may be shown once. Results filed as inconclusive are left out. A number with no mark means an inactive call. Activity calls are given as the source filed them. Calls follow the shape of the dose curve; as a rule, active = well fitted inhibition curve with a large enough effect; inconclusive = small, poorly fitted or top-dose-only effect; inactive = flat fitted curve, though single readings scatter.

Test [1] in a line: Drug repurposing screens with cells derived from glioblastoma tumor samples (AID 1345199). Also: nearly all actives have a fitted effect of over 40% in size. The following applies: GBM patient neurospheres viability, ATP luminescence, 48 h. In outline:
(§1)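 Four patient lines of CD133+ GBM neurospheres were screened at several concentrations; hits were retested in those lines plus three slower-growing GBM lines, using 48-hour treatment and ATP-based viability.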

A further test has as its system astro (control astrocytes). The description is as above. The note with it: viability, ATP luminescence, 48 h; series mostly up to 45.9 µM. In outline:
as §1

The mark [2] stands for this setting: at 45.9 µM (top of the series), tumour line B.
The mark [3] stands for this setting: at 45.9 µM (top of the series), tumour line D.
Where [4] appears, read: at 46.1 µM (top of the series), tumour line C.
Setting [5] is: at 46 µM (top of the series), tumour line A.
% is scaled to controls: 0 for no effect and ±100 for the full control effect; potency is read from the fitted curve at half-maximal effect.

Take `O=C1CCC(c2ccccc2)(C2CCN(Cc3ccccc3)CC2)C(=O)N1` (stereo not given): the activity, negative = cell killing is -26.8% in test [1] (setting [2]), -22.6% in test [1] (setting [3]) and -22.6% in test [1] (setting [4]). Moreover, the Potency in test [1] (tumour line A) was 11.2 µM (active). In addition, the Potency entry in the test on astro is “inactive”.

On to `CC[C@@H](C)[C@H](N)C(=O)O`, for which the activity, negative = cell killing in test [1] (setting [2]) was -5.93%; in test [1] (setting [3]) it was -17.3%; in test [1] (setting [5]), -37.7%; in test [1] (setting [4]) it was -13.6%. In the test on astro, the Potency entry was “inactive”.

Regarding `NC(=O)CC[C@@H]1NC(=O)[C@H](Cc2ccccc2)NC(=O)[C@H](Cc2ccc(O)cc2)NC(=O)[C@@H](N)CSSC[C@@H](C(=O)N2CCC[C@H]2C(=O)N[C@@H](CCCN=C(N)N)C(=O)NCC(N)=O)NC(=O)[C@H](CC(N)=O)NC1=O`, the activity, negative = cell killing is -4.7% and -11.9% in test [1] (setting [2]); -8.98% and -1.09% in test [1] (setting [3]); -23.2% in test [1] (setting [5]); 9.23% and 16.1% in test [1] (setting [4]). Moreover, in the test with astro, the Potency entry was “inactive”.

Take `CN1CCC(OC(=O)C(Oc2ccc(Cl)cc2)Oc2ccc(Cl)cc2)CC1`: the activity, negative = cell killing in test [1] (setting [2]) was -23.9%; in test [1] (setting [3]), -4.4%; in test [1] (setting [5]) it was -21%; in test [1] (setting [4]), -21%. For the same molecule, the Potency entry in the test on astro is “inactive”.

For the molecule `C[N+]1(C)[C@@H]2CC(OC(=O)C(O)(c3cccs3)c3cccs3)C[C@H]1[C@@H]1O[C@@H]12` (stereo not given in full), the activity, negative = cell killing in test [1] (setting [2]) is -12.3%; in test [1] (setting [3]), 0.442%; in test [1] (setting [5]), -24.6%; in test [1] (setting [4]), -20.7%. Also, the Potency result with astro was “inactive”.

For `CN1c2c(nc(N)[nH]c2=O)NCC1CNc1ccc(C(=O)NC(CCC(=O)O)C(=O)O)cc1` (stereo not given), the activity, negative = cell killing in test [1] (setting [2]) was -12%; in test [1] (setting [3]) it was -5.57%; in test [1] (setting [5]) it was -17.5%; in test [1] (setting [4]) it was -2.53%. Also, in the test on astro, the Potency result is “inactive”.

Turning to `Cc1ncc(C[n+]2csc(CCOP(=O)(O)O)c2C)c(N)n1`, the activity, negative = cell killing in test [1] (setting [2]) is -1.8%; in test [1] (setting [3]) it was -1.97%; in test [1] (setting [5]) it was -17%; in test [1] (setting [4]), -10.8%. The Potency entry in the test on astro is “inactive”.

Regarding `CCCc1nc(C(C)(C)O)c(C(=O)OCc2oc(=O)oc2C)n1Cc1ccc(-c2ccccc2-c2nn[nH]n2)cc1`, the activity, negative = cell killing in test [1] (setting [2]) is -17.3%; in test [1] (setting [3]), -13.8%; in test [1] (setting [5]), -13%; in test [1] (setting [4]), -13.1%. In addition, the Potency entry in the test with astro was “inactive”.

Turning to H-RKDVY-OH, the activity, negative = cell killing was -2.29% in test [1] (setting [2]), 4.86% in test [1] (setting [3]), -6.05% in test [1] (setting [5]) and -18.9% in test [1] (setting [4]). For the same molecule, the Potency result with astro is “inactive”.

As for `CC(C)c1nc(N(C)S(C)(=O)=O)nc(-c2ccc(F)cc2)c1/C=C/C(O)CC(O)CC(=O)O` (stereo not given), the activity, negative = cell killing is -27.3% in test [1] (setting [2]) and -19% in test [1] (setting [4]). The Potency in test [1] (tumour line A) was 3.55 µM (active); in test [1] (tumour line D), 17.8 µM (active); in the test with astro, 10 µM (active).

Regarding `CO[C@@]1(NC(=O)C2SC(=C(C(N)=O)C(=O)O)S2)C(=O)N2C(C(=O)O)=C(CSc3nnnn3C)CS[C@@H]21` (stereo not given in full), the activity, negative = cell killing is -19.2% in test [1] (at 20 µM (top of the series), tumour line C); -15.8% in test [1] (at 21.2 µM (top of the series), tumour line B); -10.4% in test [1] (at 21.2 µM (top of the series), tumour line D); -12.5% in test [1] (at 21.3 µM (top of the series), tumour line A). Besides, in the test on astro, the Potency result is “inactive”.

Regarding `c1ccc2cc(C3=NCCN3)ccc2c1`, the values for the activity, negative = cell killing in test [1] (setting [2]), in test [1] (setting [3]) and in test [1] (setting [4]) were -16.9%, -20.8% and -24%, respectively. The Potency in test [1] (tumour line A) was 11.2 µM (active). Besides, the Potency entry with astro is “inactive”.

Turning to `NC(=S)NS(=O)(=O)c1ccc(N)cc1`, the activity, negative = cell killing in test [1] (setting [2]) was -6.04%; in test [1] (setting [3]), 0.448%; in test [1] (setting [5]), -23.8%; in test [1] (setting [4]) it was -8.76%. Further, in the test with astro, the Potency entry is “inactive”.

Turning to `O=C(NNCNNC(=O)c1ccncc1)c1ccncc1`, the activity, negative = cell killing in test [1] (setting [2]) is -12%; in test [1] (setting [3]) it was -9.77%; in test [1] (setting [5]), -25.1%; in test [1] (setting [4]), -23%. Besides, the Potency result with astro was “inactive”.

As for `CCOC(=O)[C@@H](N)CS`, the activity, negative = cell killing is -8.18% in test [1] (setting [2]), -11.2% in test [1] (setting [3]), -24.4% in test [1] (setting [5]) and 1.04% in test [1] (setting [4]). For the same molecule, the Potency result in the test on astro was “inactive”.

Consider `S=C=Nc1ccc(N=C=S)cc1`, for which the activity, negative = cell killing was -4.92% in test [1] (setting [2]), -5.1% in test [1] (setting [3]), -24.5% in test [1] (setting [5]) and -6.65% in test [1] (setting [4]). The Potency entry in the test on astro is “inactive”.

In the case of `NC(=O)[C@@H]1CCCN1C(=O)[C@H](Cc1cnc[nH]1)NC(=O)[C@@H]1CCC(=O)N1`, the activity, negative = cell killing in test [1] (setting [2]) was -8.63%; in test [1] (setting [3]), 6.97%; in test [1] (setting [5]) it was -26.1%; in test [1] (setting [4]) it was 5.62%. Moreover, in the test on astro, the Potency entry is “inactive”.

Regarding `O=C(O)c1ccc(NC(=O)[C@H](Cc2ccc(O)cc2)NC(=O)c2ccccc2)cc1`, the activity, negative = cell killing in test [1] (setting [2]) was -3.63%; in test [1] (setting [3]), -4.5%; in test [1] (setting [5]) it was -23.1%; in test [1] (setting [4]), -6.93%. For the same molecule, in the test with astro, the Potency result was “inactive”.

Consider `C=CC1=C(C(=O)O)N2C(=O)[C@@H](NC(=O)/C(=N\O)c3csc(N)n3)[C@H]2SC1` (stereo in doubt), for which the activity, negative = cell killing was 5.66% and -6.14% in test [1] (setting [2]); -12.1% and -17.4% in test [1] (setting [3]); -18.5% in test [1] (setting [5]); 20.4% and -9.47% in test [1] (setting [4]). In the test on astro, the Potency entry is “inactive”.
